PubChem BioAssay (Tox21)
Inconclusive results are not listed. Entries that show only a call come without a potency. Activity calls are given as the source filed them. Calls come from the whole dose curve; as a rule, active = well fitted inhibition curve with a large enough effect in the repeat runs; inconclusive = weak or mixed curves; inactive = no such curve, though single readings can be large or run the other way.

Biological target: Cytochrome P450 1A2 (Homo sapiens) (UniProt P05177)
Test: Cytochrome P450 Family 1 Subfamily A Member 2 (CYP1A2) small molecule antagonists: luciferase reporter qHTS assay (AID 1671199); note: nearly all actives have a fitted effect of over 50% in size
Conditions: P450-Glo CYP1A2 enzyme, luciferin luminescence, 1 h; series mostly up to 53 µM
Excerpt: National Center for Advancing Translational Sciences [NCATS]
U.S. Environmental Protection Agency [EPA]
National Institutes of Environmental Health Sciences [NIEHS]
National Toxicology Program [NTP]
U.S. Food and Drug Administration [FDA]
Cytochrome P450 (CYP) enzymes are membrane-bound hemeproteins that play a key role in metabolism of drugs and xenobiotics. Evaluation of the effect of chemicals on CYP isozymes is useful to minimize the adverse drug reactions and toxicities in drug development process. Tox21 chemicals were tested for their effect on CYP enzyme activities by using P450-Glo (TM) screening systems (Promega Corporation, Madison, WI). These systems provide a luminescent method containing proluciferin substrates and are converted to luciferin products by CYP isozymes. The luciferin products formed are detected with a luciferin detection reagent, and the amount of light produced is proportional to CYP activity. P450-Glo (TM) CYP1A2 screening system (Catalog. No. V9770) was used to detect the compounds that interfere in CYP1A2 activity. The positive control compound used for CYP1A2 assay is furafylline (Sigma-Aldrich, St. Louis, MO).
Tox21 Assay Protocol Summary:
Two ul of enzyme-substrate mix was dispensed into medium binding white/solid 1536-well plates (Greiner Bio-One North America Inc., Monroe, NC) using a BioRaptr Flying Reagent Dispenser (FRD, Beckman Coulter, Brea, CA). Compounds dissolved in DMSO and positive control (furafyllline) were transferred to the assay plates at 23 nl using a Pintool station (Wako, San Diego, CA). The assay plates were incubated at room temperature for 10 min. Then 2 ul of NADPH regeneration solution was added to each well of the assay plates using an FRD and incubated at room temperature for 1 h. The reaction was stopped by adding 4 ul of detection reagent using an FRD and after 20 min incubation at room temperature the luminescence signal was measured using a ViewLux plate reader (Perkin Elmer, Shelton, CT). Data were expressed as relative luminescence units.
Potency is the fitted concentration of half-maximal effect.

Cytochrome P450 1A2 (Homo sapiens), sequence (P05177 whole entry, looked up): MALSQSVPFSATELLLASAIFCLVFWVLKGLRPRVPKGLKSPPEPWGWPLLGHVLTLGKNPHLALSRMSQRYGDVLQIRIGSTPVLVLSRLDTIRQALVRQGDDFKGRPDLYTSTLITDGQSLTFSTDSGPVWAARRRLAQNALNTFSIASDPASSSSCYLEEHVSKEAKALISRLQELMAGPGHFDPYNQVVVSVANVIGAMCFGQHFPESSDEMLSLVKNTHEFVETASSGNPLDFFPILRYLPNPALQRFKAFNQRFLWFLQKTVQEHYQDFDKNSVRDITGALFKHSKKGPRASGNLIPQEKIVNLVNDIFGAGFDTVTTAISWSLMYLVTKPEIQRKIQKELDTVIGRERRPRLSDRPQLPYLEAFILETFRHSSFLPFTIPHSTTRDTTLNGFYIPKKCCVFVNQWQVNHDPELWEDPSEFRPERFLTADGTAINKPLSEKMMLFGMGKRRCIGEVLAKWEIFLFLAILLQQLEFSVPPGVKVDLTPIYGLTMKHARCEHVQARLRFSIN

Structure (SMILES) | Potency
Cc1cccc(C)c1OCC(C)N (stereo not given) | 1.62 µM (active)
C=CC(OCC)OCC | inactive
Cc1[nH]cnc1-c1ccc(Cl)cc1 | 2.19 µM (active)
COc1ccc2c(c1)C(=O)N(CCc1ccc(S(=O)(=O)NC(=O)NC3CCCCC3)cc1)C(=O)C2(C)C | inactive
CCOCCOC(=O)/C=C/c1ccc(OC)cc1 | 7.76 µM (active)
CCCCC(CC)COCCO (stereo not given) | 17.8 µM (active)
COc1ccc(S(=O)(=O)N2c3ccc(Cl)cc3[C@@](O)(c3ccccc3Cl)[C@H]2C(=O)N2CCC[C@@H]2C(N)=O)cc1OC | inactive
CC(=O)OC(C)OC(=O)C(C)c1ccc(-c2ccccc2)c(F)c1 (stereo not given) | 8.71 µM (active)
CC(=O)N[C@@H](CCC(=O)O)C(=O)O | inactive
Cc1cc(Cl)c(C)cc1Cl | inactive
CC(C)=O | inactive
CC(=O)NCc1c(I)c(NC(C)=O)c(I)c(C(=O)O)c1I | inactive
CCOc1cc(NC(C)=O)ccc1C(=O)OC | 5.49 µM (active)
CCOc1cc([N+](=O)[O-])c(OCC)cc1N1CCOCC1 | 1.78 µM (active)
COc1cc(C(=S)N2CCOCC2)cc(OC)c1OC | inactive
CCCOC(=O)C(C)O (stereo not given) | 40.8 µM (active)
C=C(C)C(=O)OCC(C)(C)COC(=O)C(=C)C | inactive
CC[C@H](C)C(=O)O[C@H]1C[C@H](O)C=C2C=C[C@H](C)[C@H](CC[C@@H](O)C[C@@H](O)CC(=O)O)[C@H]21 | inactive
c1ccc2c(c1)ccc1c3ccccc3ccc21 | 0.725 µM (active)
CC1=CCC(C(C)C)=CC1 | inactive

Structure (SMILES) | Potency
CCCCCCCCCC(C)=O | inactive
CCCCCCOC(=O)CC | inactive
Cc1ccccc1C(=O)Nc1ccc(C(=O)N2CCCC(N(C)C)c3ccccc32)cc1 (stereo not given) | inactive
CCNC(=O)C1CC(C)CCC1C(C)C (stereo not given) | inactive
Brc1ccc(-c2ccccc2)cc1 | 6.31 µM (active)
CCCOC(OCCC)OCCC | inactive
CCCCCCCCC(=O)Cl | 64 µM (active)
Oc1ccccc1-c1nnco1 | 30.9 µM (active)
NS(=O)(=O)c1ccc(NC(=O)CCC(=O)O)cc1 | inactive
C=Cc1ccccn1 | inactive
CC(C)C(=O)OCCc1ccccc1 | inactive
O=C(OCC(O)CO)c1ccccc1Nc1ccnc2c(C(F)(F)F)cccc12 (stereo not given) | 2.88 µM (active)
O=S(=O)(O)c1ccc2cc(O)c(S(=O)(=O)O)cc2c1 | inactive
Cc1c(I)c(=O)n(-c2ccccc2)n1C | inactive
CCOC(=O)c1ncn2c1CN(C)C(=O)c1cc(F)ccc1-2 | inactive
NC(CO)C(=O)NNCc1ccc(O)c(O)c1O (stereo not given) | inactive
Cc1nc2n(c(=O)c1CCN1CCC(c3noc4cc(F)ccc34)CC1)CCC[C@H]2O | inactive
CCCCOC(=O)c1ccccc1 | inactive
C[C@H](CCC(=O)O)[C@H]1CC[C@H]2[C@@H]3C(=O)C[C@@H]4CC(=O)CC[C@]4(C)[C@H]3CC(=O)[C@]12C | inactive
OCCC(F)(F)C(F)(F)C(F)(F)C(F)(F)C(F)(F)C(F)(F)C(F)(F)C(F)(F)F | inactive
